Screening data deposited in PubChem BioAssay by National Center for Advancing Translational Sciences (NCATS).
An excerpt weighted towards active compounds, which were near 9.9% of everything screened.
HPGD block: blocks human HPGD enzyme activity | Potency, µM, without a hit: at the top dose activity change, negative = inhibition, most hits filed as inhibitors | purified HPGD, NADH fluorescence kinetic, PGE2 substrate | actives 4.3% (n = 150,000); active means well fitted inhibition curve with a large enough effect, not every such curve was filed as active; inconclusive means small, poorly fitted or top-dose-only effect, or another doubt; inactive means no such curve, though single readings can be large or run the other way
Target sequence (P15428 whole entry, looked up): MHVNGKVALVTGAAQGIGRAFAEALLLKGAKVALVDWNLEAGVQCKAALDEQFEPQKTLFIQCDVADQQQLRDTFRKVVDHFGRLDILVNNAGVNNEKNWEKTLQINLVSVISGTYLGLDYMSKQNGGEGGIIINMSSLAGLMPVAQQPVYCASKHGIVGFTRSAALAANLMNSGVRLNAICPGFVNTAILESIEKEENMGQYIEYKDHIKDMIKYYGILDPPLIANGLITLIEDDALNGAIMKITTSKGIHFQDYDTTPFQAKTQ
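20 nM HPGD preincubated 15 min at room temperature with compound in 50 mM Tris-HCl pH 8, 0.01% Tween 20. Started with 1 mM NAD+ and 30 uM prostaglandin E2; NADH fluorescence (360/450 nm) read 5 times over 30-s intervals, last minus first.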
KDM4E inh: JMJD2E (human) inhibition | actives 1.6% (n = 230,000) | JMJD2E catalytic domain, FDH-coupled NADH fluorescence (FDH is formaldehyde dehydrogenase) | AID 2147 | B2RXH2 | Potency, µM (series often up to 57.1 µM), without a hit: top-dose activity change, negative = inhibition, most hits filed as inhibitors; active means well fitted inhibition curve with a large enough effect, not every such curve was filed as active; inconclusive means small, poorly fitted or top-dose-only effect, or another doubt; inactive means no such curve, though single readings can be large or run the other way;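 further: 0% = wells with enzyme and -100% = buffer wells without enzyme; nearly all actives have a fitted effect of over 50% in size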
Target sequence (B2RXH2 1-337 limits assumed): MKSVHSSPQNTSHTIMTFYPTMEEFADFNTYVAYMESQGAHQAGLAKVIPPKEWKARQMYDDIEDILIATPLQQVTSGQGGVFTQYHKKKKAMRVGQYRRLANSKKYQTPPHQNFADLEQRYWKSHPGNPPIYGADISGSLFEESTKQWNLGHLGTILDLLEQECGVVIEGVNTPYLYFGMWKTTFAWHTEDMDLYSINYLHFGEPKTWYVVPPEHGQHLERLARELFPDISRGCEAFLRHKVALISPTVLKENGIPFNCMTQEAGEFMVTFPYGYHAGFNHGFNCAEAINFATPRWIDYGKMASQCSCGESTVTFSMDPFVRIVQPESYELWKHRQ
Tau fluor cs: counter-screen for tau fibril formation inhibitors; tau K18 P301L Alexa594 fluorescence, heparin fibrillization; Potency, µM (doses to about 57.7 µM), inactives show top-dose activity change, negative = decrease; actives 0.93% (n = 280,000); further: nearly all actives have a fitted effect of over 55% in size
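Human tau K18 P301L (15 uM unlabeled, 0.24 uM Alexa 594-labeled) in 100 mM sodium acetate pH 7 with 20 uM heparin, 6 hr at 37 C. ThT 30 uM added, 1 hr ambient; Alexa 594 FP and total fluorescence read at 555/632 nm.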
Tau FP inhib: inhibitors of human tau fibril formation; actives 0.39% (n = 280,000); Potency, µM (series often up to 57.7 µM), for the others: at the highest dose activity, negative = inhibition, actives largely listed as inhibitors; AID 1468; K18 P301L tau heparin fibrillization, Alexa594 FP, 6 h; further: nearly all actives have a fitted effect of over 55% in size
Target sequence (P10636 561-689 P618L limits assumed): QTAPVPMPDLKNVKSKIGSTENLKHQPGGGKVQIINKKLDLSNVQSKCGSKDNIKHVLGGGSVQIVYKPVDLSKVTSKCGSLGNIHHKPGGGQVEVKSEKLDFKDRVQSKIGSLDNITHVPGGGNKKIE
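Human tau K18 […] P301L fragment, 15 uM unlabeled plus 0.24 uM Alexa 594-labeled tau (final), with compound and 20 uM heparin in 100 mM sodium acetate pH 7; 6 hr at 37 C, then Alexa 594 FP read.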
ALDH1A1 inh: blocks purified human ALDH1A1 activity | Potency, µM (doses to about 75.3 µM), without a hit: at the top dose activity, negative = inhibition, actives largely listed as inhibitors | P00352 | AID 1030 | Purified ALDH1A1, NADH fluorescence, propionaldehyde substrate | actives 7.3% (n = 220,000); active means well fitted inhibition curve with a large enough effect, not every such curve was filed as active; inconclusive means small, poorly fitted or top-dose-only effect, or another doubt; inactive means no such curve, though single readings can be large or run the other way;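 further: plate controls were no enzyme wells and a reference inhibitor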
Tau fibril ThT: inhibitors of human tau fibril formation, thioflavin T binding. actives 2.1% (n = 270,000). P10636. recombinant tau K18 P301L (four-repeat tau fragment), heparin-induced fibrillization, ThT fluorescence. Potency, µM (top dose mostly 57.4 µM), without a hit: at the highest dose activity, negative = inhibition, actives largely listed as inhibitors; further: nearly all actives have a fitted effect of over 55% in size
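K18 P301L tau (15 uM + 0.24 uM Alexa 594-tagged), heparin 20 uM, NaOAc pH 7, 6 h 37 C; ThT 30 uM, 1 h RT, ex 450/em 510 nm.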
The depositor's hits bear a star; ? = inconclusive; . = not tested or not shown; ! = not active in a repeat; [ ] = dose if it differs, or a comment. Unless noted, the call rests on the fitted dose curve; in most records, active means well fitted curve in the direction sought with a large enough effect; inconclusive means small, poorly fitted or top-dose-only effect, or another doubt; inactive means no such curve, though single readings can be large; an effect the other way counts as inactive or inconclusive. Unless noted, on the % scale 0 is the no-effect control and ±100 the full control effect; potency means the concentration at half of the fitted maximal effect.

SMILES	HPGD block	KDM4E inh	Tau fluor cs	Tau FP inhib	ALDH1A1 inh	Tau fibril ThT
CCCCc1nnc(NC(=O)Cn2cnc3ccccc3c2=O)s1	.	-3%	-17%	?	-16%	-8%
Cc1cc(NS(=O)(=O)c2ccccc2)c(C)c(Cl)c1O	-17%	7%	-6%	1%	-8%	-7%
C=CCn1c(COc2ccc(F)cc2)nnc1SCC(=O)c1c[nH]c2c(CC)cccc12	-9%	10%	0%	7%	15%	1%
O=[N+]([O-])c1ccc(/C=N/N=C/c2ccc([N+](=O)[O-])o2)o1	.	14µM*	?	?	?	13µM*
CCCCNC(=S)N(C)/N=C/c1ccc(F)cc1	28µM*	-3%	10%	3%	3%	10%
CCCS(=O)(=O)c1nc(S(=O)(=O)c2ccc(C)cc2)c(NCCN2CCOCC2)s1	-5%	4%	-7%	-6%	14µM*	-6%
Nc1ccc(O)cc1C(=O)OCC(=O)c1ccc(C2CCCCC2)cc1	-23%	?	13µM*[quencher]	-1%	?	?
COc1cccc(N(CC(=O)N2CCC(C)CC2)S(=O)(=O)c2ccc(C)cc2)c1	.	.	-9%	1%	.	-3%
Cn1c(SCc2ccc(C(=O)Nc3nccs3)cc2)nnc1-c1ccccc1	14µM*	-8%	-9%	-7%	?	?
CNC(=O)c1sc(=S)n(-c2ccc(OC)cc2)c1N	.	-3%	-7%	0%	-3%	-4%
CCCOc1ccc(-c2nn(-c3ccccc3)cc2/C=C2\SC(N)=NC2=O)cc1C	10µM*	7%	?	?	-7%	-13%
Cc1ccccc1C(=O)Nc1ccc2c(C#N)c3nc4ccccc4nc3n2c1	-20%	?	?	-9%	?	5µM*
N/C(Cc1nc2ccccc2s1)=N\O	.	-26%	-19%	-2%	.	?
Cn1cccc1CC(=O)N/N=C/C(Cl)=C/c1ccccc1	-23%	?	-30%	-3%	-6%	?
O=C(c1cnccn1)N1CCC2(CC1)CCN(C(c1ccccc1)c1ccccc1)CC2	-3%	.	.	.	-1%	.
CCOc1ccc(OCCSc2nnnn2C2CCCCC2)cc1	-16%	7%	0%	11%	16µM*	-11%
CC(=O)Nc1nc(-c2ccc([N+](=O)[O-])cc2)cs1	.	7%	-7%	9%	4%	-5%
O=C(COC(=O)[C@H](Cc1c[nH]c2ccccc12)NC(=O)c1ccc(Cl)cc1)Nc1ccc2c(c1)OCO2	-15%	5%	8.9µM*[quencher]	-14%	?	?
CCOCCn1cnc2sc(C(=O)Nc3ccccc3C(=O)OC)c(C)c2c1=O	.	.	-12%	7%	.	-2%
Cc1ccc(NC(=O)c2cc(S(=O)(=O)N3CCCC3)c[nH]2)c(C)c1	.	.	-5%	-3%	.	2%
COC(=O)CCCC1=CC2=C(c3ccccc3)C(=O)C(C)(OC(=O)C3CCCC3)C(=O)C2=CN1CCc1ccccn1 (stereo not given)	-1%	?	-13%[11.6 µM]	-2%[11.6 µM]	?	-7%[11.5 µM]
Cc1cc(C)c2cc(C#N)c(SCC(=O)NCc3ccco3)nc2c1	-19%	?	-1%	?	?	?
O=C(O)CCNC(=O)c1ccc(NC(=O)Cc2ccc(Cl)cc2)cc1	.	4%	-4%	8%	7%	-3%
O=C(O)c1cc([N+](=O)[O-])c(NCCC2=CCCCC2)c([N+](=O)[O-])c1	.	11%	-18%	-12%	10µM*	?
COc1ccc(CCNC(=O)CCCOc2cccc(C)c2C)cc1OC	.	-6%	-7%	10%	.	?
SMILES	HPGD block	KDM4E inh	Tau fluor cs	Tau FP inhib	ALDH1A1 inh	Tau fibril ThT
O=S1(=O)C=C(Oc2ccc3ccccc3c2)c2ccccc21	-25%	-7%	-24%	0%	10µM*	?
O=C(/C=C/c1ccc([N+](=O)[O-])s1)N1CCCCC1	.	-3%	-18%	-6%	28µM*	?
C(=N\Nc1nc(-c2ccccc2)cs1)/c1ccncc1	.	-13%	13µM*[quencher]	7%	?	16µM*
Cc1ccccc1Cn1c(=O)n(CCCCC(=O)NCc2ccccc2Cl)c(=O)c2ccccc21	.	.	-4%	-8%	.	6%
CC1=C(C(N)=O)C(c2ccc(C)cc2)n2nc(SCc3ccccc3F)nc2N1 (stereo not given)	.	.	-1%	5%	.	6%
CC1CCCCN1C(=O)CSc1n[nH]c(-c2ccccc2)n1 (stereo not given)	.	.	-3%	-3%	.	0%
COc1ccc(/C=C2\N=C3CCCCCN3C2=O)cc1OC	-17%	5%	-10%	-7%	14µM*	-17%
C=CCn1c(COc2ccc(Cl)cc2)nnc1SCC(=O)N/N=C/c1cccc(O)c1	-7%	11%	-12%	-4%	7%	1%
CCc1cccc(C)c1NC(=O)c1cc(S(=O)(=O)N2CCOCC2)cn1C	.	.	9%	-1%	.	1%
CC(CN1CCOCC1)C(=O)c1ccccc1 (stereo not given)	-5%	-3%	-3%	3%	32µM*	-4%
CC1=C(/C=C/C(C)=C/C=C/C(C)=C\C(=O)O)C(C)(C)CCC1	-14%	-2%	0%	-1%	?	-10%
COc1cccc(NC(=S)N/N=C2/CCCCc3ccccc32)c1	-11%	-11%	-28%	17%	?	-15%
CC(C)c1ccc(NC(=O)CN2C(=O)CCc3cc(S(=O)(=O)N4CCOCC4)ccc32)cc1	.	.	-17%	-11%	.	0%
Cc1ccc(C(=O)NC(=S)/C=C2\N(C)c3ccccc3C2(C)C)cc1	-10%	-10%	-16%	3%	?	10µM*
O=C(CSc1ncc(-c2ccccc2)[nH]1)Nc1ccccc1	-5%	6%	?	12%	-5%	-13%
Cc1cccc(-c2n[nH]c(=S)n2/N=C/c2ccc(C)s2)c1	4µM*	2%	-12%	-2%	-1%	-4%
CCOc1ccc(Oc2nc(NCC(C)C)nc(N3CCOCC3)n2)nn1	.	.	-7%	-13%	.	-4%
N#CCc1ccccc1[N+](=O)[O-]	8.9µM*	.	.	.	25µM*	.
O=C(Nc1nnc(SCC(=O)N2CCOCC2)s1)c1ccccc1Cl	?	3%	2%	3%	22µM*	-4%
Cc1ccc2c(c1)c(N=O)c(O)n2Cc1ccc(Cl)cc1	.	1%	3%	4%	-7%	9%
